Test results taken from the supplement of paper PMC3334620.
The full ranking holds about 33,000 sequences; the median of “E-score (-0.5 to 0.5)” is about -0.0014, and the highest 2% start at about 0.25. This is one part of a sample in which the highest values are shown more often than they occur.

molecular target: T1, Cad1 (UniProt P24813); assay: PBM E-score (8-mer binding enrichment) (E-score (-0.5 to 0.5)); higher = stronger / more preferred TF binding; conditions: protein concentration: 100 nM; construct: GST-full length
T1 sequence: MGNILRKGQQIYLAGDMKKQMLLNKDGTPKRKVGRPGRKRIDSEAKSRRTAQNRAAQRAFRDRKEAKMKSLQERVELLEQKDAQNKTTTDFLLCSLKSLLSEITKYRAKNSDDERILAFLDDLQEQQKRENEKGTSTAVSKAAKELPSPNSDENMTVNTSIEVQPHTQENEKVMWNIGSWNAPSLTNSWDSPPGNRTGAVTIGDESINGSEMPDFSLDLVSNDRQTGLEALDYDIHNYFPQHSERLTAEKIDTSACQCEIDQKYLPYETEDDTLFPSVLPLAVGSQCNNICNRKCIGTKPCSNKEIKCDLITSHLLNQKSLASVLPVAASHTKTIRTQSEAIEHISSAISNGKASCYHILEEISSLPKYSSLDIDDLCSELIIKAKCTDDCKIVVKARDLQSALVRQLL
Method in brief: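 Universal all-10-mer Agilent arrays, double-stranded by primer extension on fresh or once-stripped slides, were probed with about 100-200 nM GST-tagged yeast transcription factors made by PURExpress. Fluorescent anti-GST detected bound protein, and masliner normalised the scans. E-scores from the Universal PBM Analysis Suite were given to each ungapped eight-base word pooled with its reverse complement.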

| Sequence | PBM E-score |
| --- | --- |
| CATGCGCG | 0.202 |
| ACCCGTTC | -0.0216 |
| ACAAATAA | 0.206 |
| AAGAGCTG | 0.0198 |
| ACTACTAA | 0.158 |
| ATATCAAC | 0.253 |
| GGCGGTAA | 0.045 |
| ATGACAAG | 0.127 |
| AGTAATCC | 0.229 |
| ACGCGCGC | 0.216 |
| CCAGTAAA | -0.0575 |
| TTGACAAA | 0.294 |
| TCATGACA | 0.301 |
| ATTCAAGA | 0.0376 |
| AAAATATC | 0.198 |
| CAAGCAAA | 0.0203 |
| CTGCTTAC | 0.276 |
| AGGATGGG | -0.107 |
| AGACGCCT | -0.1 |
| CCACTATC | -0.0188 |
| AGAACGCG | 0.0894 |
| AGCGATGG | -0.0366 |
| GACGCTGA | 0.0912 |
| GTTTGCAA | 0.0869 |
| GAATATTA | 0.227 |
| CCGATGAG | 0.0417 |

| Sequence | PBM E-score |
| --- | --- |
| CCTGACTA | 0.351 |
| TAAACTAA | 0.186 |
| CACGAACA | 0.249 |
| GGGTATAC | 0.0548 |
| ATTCCCCG | -0.0432 |
| CGACAGCA | 0.0252 |
| AAGCGCTT | 0.421 |
| GTAATATA | 0.327 |
| GCTACTAA | 0.0213 |
| TTACTAAA | 0.374 |
| ATTAAAAA | 0.221 |
| CCTCAACA | 0.0958 |
| ATTACACG | 0.0358 |
| GGTATACA | 0.0215 |
| CAATCGCA | 0.00664 |
| ATAATTTA | 0.236 |
| CATCTGGA | -0.165 |
| CGACCCGC | 0.0365 |
| CGGGTTTA | -0.0209 |
| AAAGATAT | 0.277 |
| GAGTAATA | 0.198 |
| ATTATATG | 0.211 |
| ACACCAAC | -0.0461 |
| CATTGGAA | 0.0544 |
| CGATACAA | 0.0958 |
| AACAATAT | 0.338 |

| Sequence | PBM E-score |
| --- | --- |
| GAAAATTA | 0.13 |
| CATTACGA | 0.0111 |
| CTTGGCTC | -0.149 |
| ACATATTG | 0.0269 |
| AATACTAT | -0.0768 |
| ATTTGTTC | 0.265 |
| ATTAGTTA | 0.362 |
| GTAAGCAA | 0.345 |
| TAACTTAA | 0.259 |
| CCTATTAC | -0.0089 |
| CAGTAGTC | -0.207 |
| GATTAAAA | 0.214 |
| CATATCAG | -0.00093 |
| AATATAAT | 0.18 |
| CTACATAA | -0.0789 |
| CGTAACCC | -0.0539 |
| CCAGAGCA | -0.00085 |
| AATTACTA | 0.32 |
| AGAACTAG | -0.146 |
| ATAAGAAT | 0.284 |
| TGAGCGAA | 0.123 |
| CGGGCAGA | 0.0491 |
| AAAAGAAT | 0.257 |
| GTCTAAGA | 0.151 |
| CTTTATTA | 0.18 |
| CCGGAAAA | 0.215 |

| Sequence | PBM E-score |
| --- | --- |
| TACAAATA | 0.185 |
| ATACTTCA | -0.0179 |
| GTTACTAA | 0.374 |
| CGATATTC | 0.173 |
| GCAAGGCC | 0.0338 |
| ACAGACAG | 0.0659 |
| CTCTGAAC | -0.212 |
| ACCCGCAC | 0.0284 |
| AATTCGTA | 0.0688 |
| ACACAAAA | 0.0974 |
| CCTGCTAA | -0.128 |
| GCCCACAA | -0.153 |
| AAAAATTT | 0.269 |
| AATGCGCC | -0.00918 |
| AATCGATA | 0.288 |
| GAACGGAA | -0.0319 |
| GTCGGTAA | -0.116 |
| ACCCATGA | -0.0855 |
| GTATTAGA | 0.26 |
| CAGCGCTA | 0.157 |
| AAATTAAT | 0.288 |
| GTGCATCA | 0.128 |
| AGCAACCA | 0.0389 |
| GGCGTCCC | -0.213 |
| ATTAGTGC | 0.353 |
| CGCAGACG | 0.257 |

| Sequence | PBM E-score |
| --- | --- |
| CAATTCGC | 0.322 |
| CTTTAATC | -0.00133 |
| TCACAAAA | 0.253 |
| AAGCGCCT | -0.165 |
| AGACTTCG | -0.0445 |
| AGTTCATG | 0.265 |
| AGGCTACA | 0.00724 |
| AGCCATAT | -0.0728 |
| ACTTACAA | 0.278 |
| TATATACA | 0.209 |
| CACCGAAA | 0.12 |
| AGATGAAA | 0.02 |
| ATTGAATC | -0.0423 |
| AACGCTCA | -0.0578 |
| ATTAATTA | 0.263 |
| TGTCCGAA | 0.266 |
| GTGCGCGA | -0.0729 |
| ACTGCTTA | 0.132 |
| GGCCTCAA | -0.0369 |
| TTGGTAAA | 0.073 |
| CCCGCGGA | 0.0649 |
| ACGAAAGC | 0.00748 |
| CGCAATCC | 0.248 |
| ACTGGTCA | -0.0283 |
| CGCTAGCA | -0.0293 |
| ATTAGTTG | 0.216 |

| Sequence | PBM E-score |
| --- | --- |
| AGCGAAGA | -0.118 |
| AAGTCTGG | 0.105 |
| ACAAGAAT | 0.00675 |
| AACATTAA | 0.127 |
| CTCATGGC | -0.0384 |
| AAGTTGAG | 0.0317 |
| ACATTCCG | 0.05 |
| ACTTAGTC | -0.016 |
| GGCTCATA | 0.0877 |
| CGTAATCC | 0.191 |
| ATCCCAAT | -0.122 |
| CATGGAAA | 0.161 |
| TTACGCAA | 0.268 |
| CGTAACAA | 0.0611 |
| CCATATCA | -0.00962 |
| ACGTCGGG | -0.269 |
| ACATTGTC | 0.292 |
| CAGGTGCC | -0.0801 |
| ACAGAACC | 0.0474 |
| GCAAATAC | 0.0468 |
| AGAAGGCT | -0.299 |
| GTTAGTTA | 0.155 |
| CCGGTCCG | -0.104 |
| ATCGTTCA | 0.0567 |
| AGCTGACA | 0.192 |
| GTATATTA | 0.115 |

| Sequence | PBM E-score |
| --- | --- |
| AATAATTG | 0.0365 |
| CCCGGGTC | -0.242 |
| ATGTCGAC | 0.276 |
| AGCTTGAG | -0.123 |
| ATCGATCG | 0.188 |
| ACACCCGA | 0.134 |
| TATGCGCA | 0.0953 |
| CTAATATA | 0.239 |
| GGTGGGTA | -0.0656 |
| AATATTCA | 0.157 |
| TAAACCCA | 0.119 |
| ATAATAAA | 0.243 |
| GAATATTC | 0.338 |
| AGAGACGG | 0.0418 |
| CGGAAAAC | 0.221 |
| GGCTTTAA | -0.12 |
| ATAATCCC | -0.033 |
| AACGGAAG | 0.114 |
| CCAGTTTC | -0.155 |
| ATTCGGGG | 0.0825 |
| CACACTTC | 0.0239 |
| CACTAGAC | -0.0989 |
